Each structure is given as a SMILES string. Activity calls are given as the source filed them. No rule for the calls is given here.

Pantothenate synthetase (Mycobacterium tuberculosis (strain ATCC 25618 / H37Rv)), sequence (P9WIL5 whole entry, looked up): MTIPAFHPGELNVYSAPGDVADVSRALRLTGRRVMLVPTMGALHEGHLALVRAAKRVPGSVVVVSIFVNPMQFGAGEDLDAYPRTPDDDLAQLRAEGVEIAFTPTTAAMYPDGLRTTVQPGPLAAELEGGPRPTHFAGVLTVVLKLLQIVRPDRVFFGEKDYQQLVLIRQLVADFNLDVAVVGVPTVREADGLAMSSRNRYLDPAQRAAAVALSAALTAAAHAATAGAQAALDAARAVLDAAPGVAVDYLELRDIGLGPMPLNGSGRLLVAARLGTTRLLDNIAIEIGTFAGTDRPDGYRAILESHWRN

The test addresses Pantothenate synthetase (Mycobacterium tuberculosis (strain ATCC 25618 / H37Rv)) (UniProt P9WIL5). The test is described as follows: Coupled enzyme confirmation of inhibitors against recombinant Mtb PanC (AID 375).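 Also: 0% = full reaction with vehicle and 100% = no enzyme background.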 To be noted: coupled enzyme assay; at 10 µM, hits give high values.
Consider `FC(F)(F)c1cccc(N2CCN(Cc3cccnc3)CC2)c1`, for which the inhibition was 4% (inactive). Under `Cc1ccccc1OCCCN1C(=O)C(=O)c2cccc(C)c21` stands 0% (inactive); under `c1ccc(Cn2nnnc2CN2CCN(c3ncccn3)CC2)cc1`, 1% (inactive); under `CCOC(=O)c1[nH]nc(N)c1NC(=O)c1ccc(Cl)cc1Cl`, 0% (inactive). As for `O=C(O)c1cc2nc(-c3ccc(F)cc3)cc(C(F)(F)F)n2n1`, the inhibition is 2% (inactive).

Turning to `Cc1[nH]c(=O)[nH]c(=O)c1S(=O)(=O)Nc1ccc(Oc2ccccc2)cc1`, the inhibition is 6% (inactive). The figure for `O=C(CSc1nc(C2CCCCC2)n(-c2ccccc2)n1)NCCN1C(=O)CSC1=O` is 6% (inactive). Under `CC(C)N(O)C(=O)NC(C)(C)C` stands 6% (inactive); under `CCOC(=O)N1CCC(n2c(=S)[nH]c3cc(OC)c(OC)cc3c2=O)CC1`, 2% (inactive); under `CCOc1nc(NCCC2=CCCCC2)nc(N2CCOCC2)n1`, 0% (inactive). Under `COCCn1nnnc1C(c1ccc(OC)cc1)N1CCN(c2ccccc2F)CC1` (stereo not given) stands 0% (inactive); under `O=C(Nc1cccc(Cl)c1)N1CCN(c2ncccn2)CC1`, 1% (inactive). For `CN(C(=O)c1ccco1)c1nnc(C23CC4CC(CC(C4)C2)C3)s1`, the inhibition was 0% (inactive). The figure for `COc1cccc(OC)c1OCCN1CCN(C(=O)c2ccco2)CC1` is 0% (inactive); for `Cc1ccccc1Cn1c(=O)c2c(nc3n2CCCN3Cc2ccccc2)n(C)c1=O` it is 0% (inactive). Under `c1ccc2nc(-c3nc4ccccc4[nH]3)ccc2c1` stands 0% (inactive); under `CCOc1ccc(NC(=O)CN(C)CC(=O)NC2CCCc3ccccc32)cc1OCC` (stereo not given), 7% (inactive).

In the case of `CCCCNc1cc(C)oc(=O)c1C(C)=O`, the inhibition was 4% (inactive).

As for `CC(C)Cn1cc(C(=O)NCC2CCCO2)c2c3ccccc3n(C)c2c1=O` (stereo not given), the inhibition was 4% (inactive). As for `CCCC(O)(CCN(C)C)c1ccc(OC)cc1` (stereo not given), the inhibition is 0% (inactive). On to `c1cnc(NCCNc2ncccn2)nc1`, for which the inhibition was 0% (inactive). The figure for `COc1ccc(OCc2nc(C#N)c(N3CCN(c4ccc(OC)cc4)CC3)o2)cc1` is 2% (inactive). The figure for `CCOC(=O)N1CCN(C(=O)c2n[nH]c(=O)c3ccccc23)CC1` is 2% (inactive); for `CC(C(=O)Oc1ccc2c(c1)OCO2)N1C(=O)c2ccccc2C1=O` (stereo not given) it is 5% (inactive); for `Cn1c(=N)c(S(=O)(=O)c2ccc(Cl)cc2)cc2c(=O)n3ccccc3nc21` it is 0% (inactive). The figure for `CCOC(=O)c1cc(C)n(CCCN2CCOCC2)c1C` is 0% (inactive); for `CC(=O)Nc1ccc(NS(=O)(=O)c2ccc(Cl)c(C(=O)O)c2)cc1` it is 1% (inactive). For `Cc1ccc2[nH]cc(C(=O)CN3CCC4(CC3)OCCO4)c2c1`, the inhibition is 0% (inactive). The figure for `O=C(O)Cc1ccc(-c2ccccc2)cc1` is 0% (inactive); for `Cc1cc(C)c2nc(N)sc2c1` it is 0% (inactive); for `Cc1cccc(OCC(=O)Nc2ccccc2N2CCN(C(=O)C(C)C)CC2)c1C` it is 5% (inactive). Under `CC(=O)N1CCN(Cc2ccc(Br)s2)CC1` stands 0% (inactive); under `COC(=O)Nc1nc2c(C)cccc2s1`, 0% (inactive); under `Cc1nc(C)c(C(=O)Nc2ccc(Oc3ccccc3)cc2)o1`, 0% (inactive). Under `Cc1c(NC(=O)CCc2ccc(S(=O)(=O)N3CCOCC3)cc2)c(=O)n(-c2ccccc2)n1C` stands 2% (inactive).

Turning to `CC1=C(C(=O)OC2CCCCC2)C(c2ccc(C)o2)C2=C(CC(C)(C)CC2=O)N1` (stereo not given), the inhibition is 0% (inactive). In the case of `CCCCn1c(SCC(=O)NCc2ccccc2)nc2ccc(N3CCOCC3)cc2c1=O`, the inhibition is 0% (inactive). On to `CCOC(=O)N1CCC2(O)CCCCC2C1c1ccc(F)cc1` (stereo not given), for which the inhibition was 1% (inactive). The figure for `Cc1ccc(C(=O)C2COC(=O)C2)cc1` (stereo not given) is 0% (inactive); for `CCCCCCOC(=O)C(C#N)c1nc2ccccc2nc1N1CCCCC1` (stereo not given) it is 0% (inactive).

In general, inhibition refers to the relative decrease from the control value, in per cent.
